Measurements published in PubChem BioAssay AID1224921 (Broad Institute, 2016).
Out of some 1,400 compounds screened, about 350 (25%) were called active. About 2% were inconclusive and are not listed. How the calls were made is not given here. These entries were drawn from the full list. Entries with a potency or affinity are not part of this list.

Test: C. difficile growth inhibition, confirmation, 4-point retest (AID 1224921);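 further: plate controls were DMSO wells for no effect and levofloxacin 16 µg/mL wells for full effect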
Details: Clostridioides difficile clinical isolate growth, OD600, 24 h, hits give low values; at 30 µM unless noted

Max activity, inactive:
CCCNC(=O)Nc1ccc2c(c1)C(=O)N(C)C[C@H](OC)[C@H](C)CN(C)[C@@H](C)CO2 -3.68% [at 0.5 µM]
C[C@@H]1CN([C@H](C)CO)C(=O)c2c(c3ccccc3n2C)-c2ccccc2CO[C@@H]1CN(C)C(=O)N[C@H](C)c1ccccc1 9.23% [at 35 µM]
CCCNC(=O)Nc1ccc2c(c1)C(=O)N(C)C[C@@H](OC)[C@@H](C)CN(CC1CCCC1)[C@@H](C)CO2 -4.03% [at 1.95 µM]
O=C(C[C@@H]1CC[C@@H]2[C@H](COC[C@H](O)CN2CC2CCCCC2)O1)NCc1ccc(Cl)cc1 22.4% [at 8 µM]
CO[C@H]1CN(C)C(=O)c2ccc(NC(=O)c3ccc(F)cc3)cc2OC[C@H](C)N(C(=O)CN(C)C)C[C@H]1C -10.1%
O=C(C[C@H]1C[C@H]2c3cc(NC(=O)CC4CC4)ccc3O[C@H]2[C@@H](CO)O1)NCc1cccc(F)c1 -3.04% [at 1.95 µM]
Cc1ccc(-c2ccc3c(c2)O[C@H](CN(C)Cc2ccncc2)[C@H](C)CN([C@H](C)CO)S3(=O)=O)cc1 34.8%
C[C@H](CO)N1C[C@H](C)[C@H](CN(C)Cc2cccc(C(=O)O)c2)OCc2ccccc2-c2c(n(C)c3ccccc23)C1=O -7.45% [at 0.5 µM]
CC1=CC2(CO)C(=O)[C@]3(CO3)[C@H]1[C@H]1[C@]2(C)C=C(CO)C(=O)[C@]12CO2 15.6%
Cc1ccc(F)cc1S(=O)(=O)N[C@@H]1CCN(Cc2ccc(OC(C)C)cc2)C1 34.7% [at 8 µM]
C[C@@H]1CN([C@H](C)CO)C(=O)c2c(c3ccccc3n2C)-c2ccccc2CO[C@H]1CN(C)C(=O)c1ccncc1 18.8%
COc1ccccc1-c1ccc2c(c1)O[C@H](CN(C)C(=O)c1ccccc1)[C@H](C)CN([C@@H](C)CO)S2(=O)=O 42.3%
C[C@H](CO)N1C[C@H](C)[C@@H](CN(C)S(=O)(=O)c2ccsc2)OCc2ccccc2-c2ccccc2C1=O 26.8%
CO[C@@H]1CN(C)C(=O)c2ccc(NS(=O)(=O)CC(F)(F)F)cc2OC[C@@H](C)N(C(=O)NC(C)C)C[C@H]1C 14.6%
Cc1noc(C)c1NC(=O)N(C)C[C@@H]1Oc2ccc(NC(=O)CCCCCC(=O)Nc3ccccc3N)cc2C(=O)N([C@@H](C)CO)C[C@@H]1C -8.05% [at 1.8 µM]
CO[C@H]1CN(C)C(=O)c2cc(NC(=O)NC3CCCCC3)ccc2OC[C@@H](C)N(CCc2ccccc2)C[C@H]1C 25.3%
CC(C)CC#Cc1ccc2c(c1)O[C@H](CN(C)Cc1ccncc1)[C@@H](C)CN([C@H](C)CO)S2(=O)=O 17.5%
C[C@@H]1CN([C@@H](C)CO)C(=O)c2cc(/C=C/c3ccccc3)cnc2O[C@H]1CN(C)C(=O)CN(C)C 18%
COCC#Cc1ccc2c(c1)O[C@@H](CN(C)Cc1ccncc1)[C@@H](C)CN([C@H](C)CO)S2(=O)=O 17.6%
O=C(NCCc1ccccc1)[C@H]1[C@H](CO)[C@H]2Cn3c(cccc3=O)[C@@H]1N2C(=O)C1CC1 -7.04%
C[C@H](CO)N1C[C@H](C)[C@@H](CN(C)Cc2cccnc2)Oc2cc(C#CC3CC3)ccc2S1(=O)=O 21.4%
CCCN1C[C@@H](C)[C@H](OC)CN(C)C(=O)c2cc(NC(=O)c3ccc4c(c3)OCO4)ccc2OC[C@H]1C 14.6% [at 35 µM]
C[C@@H]1CN([C@H](C)CO)C(=O)c2ccccc2-c2ccccc2CO[C@H]1CN(C)C(=O)CCN(C)C -7.05% [at 0.5 µM]
COc1ccc(CN(C)C[C@H]2Oc3ccc(NC(=O)Nc4ccc(C(F)(F)F)cc4)cc3C(=O)N([C@@H](C)CO)C[C@H]2C)cc1 -5.09% [at 0.5 µM]
CO[C@@H]1CN(C)C(=O)c2ccc(NS(=O)(=O)c3ccccc3C)cc2OC[C@H](C)N(S(C)(=O)=O)C[C@H]1C -9.59% [at 8 µM]
CNC[C@@H]1Oc2cc(-c3cccnc3)ccc2S(=O)(=O)N([C@H](C)CO)C[C@H]1C 14.8%
C[C@H]1CN([C@@H](C)CO)C(=O)c2ccccc2-c2ccccc2CO[C@H]1CN(C)S(=O)(=O)c1ccsc1 -19.4%
Cc1ccc(-c2ccc3c(c2)O[C@H](CN(C)Cc2cccnc2)[C@H](C)CN([C@H](C)CO)S3(=O)=O)cc1 17.6%
CCCNC(=O)Nc1ccc2c(c1)C(=O)N(C)C[C@H](OC)[C@@H](C)CN(C)[C@@H](C)CO2 4.84% [at 8 µM]
COCCNC(=O)C[C@@H]1CC[C@H]2[C@@H](COc3ccc(NS(=O)(=O)c4ccc(Cl)cc4)cc3C(=O)N2C)O1 14.3%
CC(C)Cc1ccc(CN2CC[C@@H](NS(=O)(=O)c3ccccc3)C2)cc1 -12% [at 0.5 µM]
CCCNC(=O)Nc1ccc2c(c1)C(=O)N(C)C[C@H](OC)[C@@H](C)CN(C(C)=O)[C@H](C)CO2 -7.56% [at 1.95 µM]
CO[C@H]1CN(C)C(=O)c2ccc(NS(=O)(=O)c3ccc(C)cc3)cc2OC[C@H](C)N(C(=O)NC(C)C)C[C@H]1C -11.4% [at 1.95 µM]
C/C=C/c1ccc2c(c1)O[C@H](CN(C)C(=O)c1ccc(F)cc1)[C@H](C)CN([C@@H](C)CO)S2(=O)=O 18.5%
CO[C@H]1CN(C)C(=O)c2cc(NC(C)=O)ccc2OC[C@@H](C)N(Cc2nccs2)C[C@H]1C -12.5% [at 8 µM]
CO[C@@H]1CN(C)C(=O)c2cc(NC(C)=O)ccc2OC[C@H](C)N(CC2CCCCC2)C[C@@H]1C 16.5%
CC(=O)N[C@H]1CC[C@@H](CCNC(=O)Nc2ccc(C(F)(F)F)cc2)O[C@H]1CO 10.2% [at 7.5 µM]
CC(=O)N[C@@H]1CC[C@H](CCNC(=O)Nc2ccc(C(F)(F)F)cc2)O[C@@H]1CO 16.8% [at 8 µM]
